Sampled rows, rich in hits. Any-hit rate of the full collection: about 19%.
DT40 TDP1 no CPT: qHTS for Inhibitors of human tyrosyl-DNA phosphodiesterase 1 (TDP1): qHTS in cells in absence of CPT; Potency, µM (doses to about 46.2 µM), without a hit: at the highest dose activity change, negative = growth inhibition, actives largely listed as inhibitors; 15% of 420,000 active; DT40 Tdp1-/- hTDP1 cells, no CPT, ATP luminescence, 48 h; note: potency is the fitted concentration of half-maximal effect; % is set by controls: 0 for no effect and ±100 for the full control effect; nearly all actives have a fitted effect of over 55% in size
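DT40 Tdp1-/-;hTDP1 cells, no CPT (DMSO vehicle only), 400 cells/well; compounds pin-transferred; ≥48 hr, 37 °C; CellTiter-Glo 30 min RT dark, luminescence read.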
TDP1 inh: TDP1 (human) enzyme inhibition; recombinant TDP1, AlphaScreen DNA substrate cleavage; Q9NUW8; 0.28% of 350,000 active; Potency, µM (top dose mostly 130 µM), for the others: top-dose activity change, negative = inhibition, usual class: inhibitors; note: potency is the fitted concentration of half-maximal effect; % is set by controls: 0 for no effect and ±100 for the full control effect; nearly all actives have a fitted effect of over 40% in size
Target sequence (Q9NUW8 whole entry, looked up): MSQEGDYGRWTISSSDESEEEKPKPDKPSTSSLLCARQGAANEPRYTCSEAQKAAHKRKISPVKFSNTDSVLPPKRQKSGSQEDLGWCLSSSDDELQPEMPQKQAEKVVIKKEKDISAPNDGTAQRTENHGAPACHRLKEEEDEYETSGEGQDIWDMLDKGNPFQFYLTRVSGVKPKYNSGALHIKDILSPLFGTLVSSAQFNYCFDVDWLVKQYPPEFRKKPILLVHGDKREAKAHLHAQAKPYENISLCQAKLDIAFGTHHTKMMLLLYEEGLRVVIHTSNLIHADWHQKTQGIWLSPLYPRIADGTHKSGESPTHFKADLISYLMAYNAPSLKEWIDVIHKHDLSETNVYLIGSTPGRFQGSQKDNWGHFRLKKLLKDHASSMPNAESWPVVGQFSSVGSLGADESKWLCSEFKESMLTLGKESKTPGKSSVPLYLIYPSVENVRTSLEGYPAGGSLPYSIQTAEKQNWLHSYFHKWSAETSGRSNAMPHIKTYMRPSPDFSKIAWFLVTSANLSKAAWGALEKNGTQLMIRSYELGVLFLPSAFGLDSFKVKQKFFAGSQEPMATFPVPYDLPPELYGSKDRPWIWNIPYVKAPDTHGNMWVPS
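Here, a 5' biotin and 3' phosphotyrosine-FITC DNA oligonucleotide reports Tdp1 activity: intact substrate bridges AlphaScreen beads, while cleavage leaves a 3' phosphate and drops signal. All incubations at room temperature.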
IL-1B inflam inh: inflammasome signaling inhibition, IL-1 beta readout; 4.7% of 360,000 active; THP-1 LPS/ATP IL-1B secretion, AlphaLISA, 16 h; hits give low values; activity change, % at 57.5 µM; in the data active = activity change below about -50%; inconclusive = mostly about -30% to -49%; note: % is set by controls: 0 for no effect and ±100 for the full control effect
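THP-1 cells pretreated 1 hr with compounds (up to 57.5 uM final), then stimulated with LPS (250 ng/mL final) plus ATP (1.25 mM final); secreted IL-1B measured by AlphaLISA after 16 hr, decreased signal indicating inhibition.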
TGFb inhibitor: TGF-b pathway inhibition; HepG2 CAGA-GFP TGF-b/SMAD3 reporter, GFP fluorescence, 18 h; TGF-beta stimulated, 500 pg/mL final; Potency, µM (top dose mostly 46.1 µM), for inactives: at the top dose activity, negative = inhibition, usual class: inhibitors; 1.2% of 410,000 active; AID 588855; note: potency is the fitted concentration of half-maximal effect; % is set by controls: 0 for no effect and ±100 for the full control effect; nearly all actives have a fitted effect of over 65% in size
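Inhibition of TGF-beta-driven CAGA-GFP reporter expression in HEPG2 cells is measured by cellular GFP fluorescence after 18 h stimulation with 500 pg/mL recombinant TGF-beta in 1% FBS medium at 37 degrees C.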
HepG2 tox: kills HepG2 cells in TGF-b inhibitor counter-screen; HepG2 CAGA-GFP viability, ATP luminescence, 18 h; Potency, µM (highest dose often 46.1 µM), for the others: top-dose activity change, negative = cytotoxicity, actives largely listed as cytotoxic; 0.76% of 410,000 active; note: potency is the fitted concentration of half-maximal effect
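CellTiter-Glo luminescence gave cytotoxicity after 18 hours at 37 degrees C. The cells were HepG2 CAGA-GFP in 1% FBS DMEM, stimulated with 500 pg/mL TGF-beta after compound addition. %Activity was normalised to no-cell wells (complete cell-killing) and DMSO (no toxicity), and curves were fitted and classified.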
TDP1 cell CPT: DT40-hTDP1 cell growth loss with CPT | chicken DT40 Tdp1-/-;hTDP1 cells + 20 nM CPT, ATP luminescence, 48 h | Potency, µM (top dose mostly 46.2 µM), for inactives: at the top dose activity change, negative = growth inhibition, most hits filed as inhibitors | 12% of 420,000 active | AID 686979; note: potency is the fitted concentration of half-maximal effect; % is set by controls: 0 for no effect and ±100 for the full control effect; nearly all actives have a fitted effect of over 55% in size
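Cell growth measured by CellTiter-Glo luminescence after a minimum 48 h, 37 C compound exposure with 20 nM CPT in Tdp1-knockout DT40 cells stably expressing hTDP1, seeded 400/well; qHTS titration format.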
* marks the source's active call; other numbers are inactive results; [ ] = dose if it differs, or a comment. Unless noted, calls come from the whole dose curve; as a rule, active = well fitted curve in the direction sought with a large enough effect; inconclusive = small, poorly fitted or top-dose-only effect, or another doubt; inactive = no such curve, though single readings can be large; an effect the other way counts as inactive or inconclusive.

O=C(Nc1cccc(Cl)c1)c1ccc(F)c(S(=O)(=O)N2CCN(c3ccccn3)CC2)c1 was read as DT40 TDP1 no CPT 18.4µM*, TDP1 inh 2.6%, IL-1B inflam inh -3.8, TGFb inhibitor inconclusive, HepG2 tox -5.1% and TDP1 cell CPT 23.1µM*.
CC(CCc1ccccc1)NC(=O)CSc1n[nH]c(-c2ccc(F)cc2)n1 (centres undefined) was read as DT40 TDP1 no CPT 23.1µM*, TDP1 inh 5.4%, TGFb inhibitor 11.2µM*, HepG2 tox -19.9% and TDP1 cell CPT inconclusive.
Screening CCOC(C)(C)C returned TDP1 inh 8.2%.
`CCOC(=O)c1sc(NC(=O)c2cc3n(n2)C(C(F)(F)F)CC(c2ccccc2)N3)c(C(=O)OCC)c1C` (centres undefined) gave DT40 TDP1 no CPT -5.4%, TDP1 inh -4.0%, IL-1B inflam inh 0.9, TGFb inhibitor 10.7%, HepG2 tox -35.7% and TDP1 cell CPT 1.8%.
`O=S(=O)(c1ccc(Cl)cc1Cl)n1ccnc1` gave DT40 TDP1 no CPT -13.9%, TDP1 inh -3.2%, TGFb inhibitor -2.7%, HepG2 tox -3.9% and TDP1 cell CPT -5.5%.
Screening CCOc1ccc(-c2nnc(-c3ccco3)o2)cc1OCC returned DT40 TDP1 no CPT inconclusive, TDP1 inh 3.9%, IL-1B inflam inh inconclusive, TGFb inhibitor -9.6%, HepG2 tox 3.7% and TDP1 cell CPT inconclusive.
For Cc1ccc(Oc2nc3ccccn3c(=O)c2/C=C(\C#N)c2nc3ccccc3s2)c(C)c1 the results were DT40 TDP1 no CPT 4.11µM*, TDP1 inh -2.1%, TGFb inhibitor -16.7%, HepG2 tox 3.0% and TDP1 cell CPT 11.6µM*.
Screening CN(C)c1ccc(NC(=O)c2cc3c(=O)n4ccccc4nc3n2C)cc1 returned DT40 TDP1 no CPT 14.6µM*, IL-1B inflam inh inconclusive, TGFb inhibitor 7.1%, HepG2 tox 1.3% and TDP1 cell CPT inconclusive.
Cc1csc(NC(=O)C2CCN(S(=O)(=O)c3ccccc3F)CC2)n1 was read as DT40 TDP1 no CPT 25.9µM*, TDP1 inh 3.5%, IL-1B inflam inh 11.9, TGFb inhibitor inconclusive, HepG2 tox -13.1% and TDP1 cell CPT inconclusive.
Screening Nc1ccc2nc(-c3ccc(O)cc3)sc2c1 returned DT40 TDP1 no CPT 20.6µM*, TDP1 inh 2.2%[12.3 µM], TGFb inhibitor 9.9%, HepG2 tox -46.0% and TDP1 cell CPT 20.6µM*.
Cc1ccc2c(c1)c1c(c(=O)n(Cc3ccccc3)c(=O)n1CC(=O)Nc1ccccc1F)n2C was read as DT40 TDP1 no CPT inconclusive, TDP1 inh 5.6%, TGFb inhibitor 0.3%, HepG2 tox 0.4% and TDP1 cell CPT -5.1%.
For Cc1ccc(CNC(=O)CN2N=C(c3ccc(C)cc3)CCC2=O)cc1 the results were DT40 TDP1 no CPT -18.1%, TDP1 inh 0.0%, TGFb inhibitor -4.6%, HepG2 tox -21.1% and TDP1 cell CPT -13.5%.
COc1cc(Cl)c(C)cc1NC(=O)c1cc(S(=O)(=O)N2CCCC2)ccc1F was read as DT40 TDP1 no CPT 4.9%, TDP1 inh 2.6%, TGFb inhibitor -0.1%, HepG2 tox -2.2% and TDP1 cell CPT 5.9%.
For CN(C)c1ncnc2c1NC1=C(S2)C(=NCCCC(=O)O)CC(C)(C)C1 the results were DT40 TDP1 no CPT inconclusive, TDP1 inh 1.0%, IL-1B inflam inh -9.9, TGFb inhibitor inconclusive, HepG2 tox -2.2% and TDP1 cell CPT 20.6µM*.
`CC(=O)Nc1ccc(NC2=CC(=O)c3ccccc3C2=O)cc1` gave DT40 TDP1 no CPT -6.0%, IL-1B inflam inh 19.1, TGFb inhibitor inconclusive, HepG2 tox -26.8% and TDP1 cell CPT 12.6%.
`COc1cc(SC)ccc1C(=O)Nc1cccc(S(=O)(=O)NC2=NCCC2)c1` gave DT40 TDP1 no CPT -14.5%, TDP1 inh 1.1%, IL-1B inflam inh inconclusive, TGFb inhibitor -5.4%, HepG2 tox -19.5% and TDP1 cell CPT -25.5%.
Screening Cc1ccc(C(=O)n2nc(C)c(S(=O)(=O)N3CCOCC3)c2C)cc1C returned DT40 TDP1 no CPT inconclusive, TDP1 inh 0.6%, TGFb inhibitor -0.8%, HepG2 tox -26.7% and TDP1 cell CPT inconclusive.
Screening C[C@H]1CN([C@@H](C)CO)C(=O)CCCn2cc(nn2)CO[C@@H]1CN(C)C(=O)Nc1ccc(C(F)(F)F)cc1 returned DT40 TDP1 no CPT -18.5%, IL-1B inflam inh 3.6, TGFb inhibitor 3.8%, HepG2 tox -20.8% and TDP1 cell CPT -15.7%.
Screening CCN(CC)CCCNC(=O)c1ccc(Cn2c(=O)[nH]c3cc(OC)c(OC)cc3c2=O)cc1 returned DT40 TDP1 no CPT -12.5%, TDP1 inh 2.9%, TGFb inhibitor -0.5%, HepG2 tox 5.4% and TDP1 cell CPT -10.1%.
`CCN(CC)S(=O)(=O)c1ccc(NC(=O)c2cnccn2)cc1` gave DT40 TDP1 no CPT -25.8%, TDP1 inh -0.2%, IL-1B inflam inh -3.0, TGFb inhibitor -3.5%, HepG2 tox -0.2% and TDP1 cell CPT -18.5%.
Cc1ccc(OCC(O)Cn2c(N3CCCCC3)nc3c2c(=O)[nH]c(=O)n3C)cc1C (centres undefined) was read as DT40 TDP1 no CPT inconclusive, TDP1 inh 1.2%, IL-1B inflam inh 0.0, TGFb inhibitor -17.4%, HepG2 tox -14.9% and TDP1 cell CPT inconclusive.
O=C1OCCC1Sc1nnc(-c2ccccc2Br)n1Cc1ccccc1 (centres undefined) was read as DT40 TDP1 no CPT -0.4%, TDP1 inh 0.0%, IL-1B inflam inh -54.0*, TGFb inhibitor -6.0%, HepG2 tox 0.4% and TDP1 cell CPT -1.1%.
Screening N#C/C(=C\c1ccc(N2CCOCC2)o1)c1ccccc1 returned DT40 TDP1 no CPT inconclusive, TDP1 inh 11.8%, IL-1B inflam inh -83.5*, TGFb inhibitor inconclusive, HepG2 tox -55.4% and TDP1 cell CPT 10.3µM*.
CCOC(=O)c1ccccc1NC(=O)c1c(-c2ccccc2)noc1C was read as DT40 TDP1 no CPT 4.61µM*, TDP1 inh -11.4%, TGFb inhibitor 5.3%, HepG2 tox -28.8% and TDP1 cell CPT 9.2µM*.
